{"source": "paper PMC12548414", "note": "Out of some 1,600 compounds screened, about 20 (1%) showed an effect of 50% or more. Only a selection was taken, and strong results are over-represented in it overall.", "data": [{"tested_on": "T1, E. coli pLC1021 (luc-trpAt trans-translation reporter)", "T1 construct": "pLC1021 luc-trpAt reporter strain", "design": "species or system Escherichia coli pLC1021; luc-trpAt non-stop luciferase reporter; luminescence rises when trans-translation is inhibited; normalized to KKL-35 and DMSO", "details": "reporter signal, KKL-35 = 100%; rise means trans-translation inhibition; 2 h, 20 µM", "in_short": "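Luminescence (560 nm, 10 min after Bright-Glo) reports luciferase that escapes trans-translation tagging, measured after 2 h room-temperature treatment with 20 µM compound. Each plate was scaled between DMSO (negative) and 20 µM KKL-35 (positive) controls. Compounds scoring one standard deviation above the median counted as positive; at least two biological repeats.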", "units": {"% activation": "%"}, "values": [{"smiles": "COC(=O)[C@@H]1Cc2c([nH]c3ccccc23)[C@H]2C[C@H](NCc3cccnc3)C[C@@H](c3ccc(C(F)(F)F)cc3)N21", "note": "[KKL-1613]", "% activation": 0}, {"smiles": "CC(C)(C)c1cc(NCCCn2ccnc2)n2ncc(-c3ccc(Cl)cc3)c2n1", "note": "[KKL-1011]", "% activation": 9}, {"smiles": "NC1CCc2nc(-c3ccncc3)nc(Nc3ccc(C(F)(F)F)cc3)c2C1", "note": "(centres unmarked) [KKL-0539]", "% activation": 620}, {"smiles": "Cc1ccc(-c2csc(-c3ccncc3)n2)cc1C", "note": "[KKL-0956]", "% activation": 0}, {"smiles": "O=C(NCCCn1ccnc1)c1cccnc1Nc1cccc(C(F)(F)F)c1", "note": "[KKL-0554]", "% activation": 15}, {"smiles": "O=C(NCCCc1ccc(F)cc1)c1cc(-c2ccccn2)[nH]n1", "note": "[KKL-0693]", "% activation": 0}, {"smiles": "N#Cc1cc2c(ccc3ccccc32)oc1=O", "note": "[KKL-1386]", "% activation": 0}, {"smiles": "CC(C)(C)c1cc(Cl)ccc1OCCCCn1ccnc1", "note": "[KKL-1305]", "% activation": 5}, {"smiles": "CCOc1ccc(NC(=O)CSc2nc3ccc([N+](=O)[O-])cc3s2)cc1", "note": "[KKL-1417]", "% activation": 0}, {"smiles": "COC(=O)COc1ccc(NC(=O)c2ccccc2I)cc1", "note": "[KKL-1569]", "% activation": 0}, {"smiles": "Cc1cc(=O)oc2cc(OCC(=O)OC3CCCCC3)ccc12", "note": "[KKL-1250]", "% activation": 7}, {"smiles": "CC1CCc2sc3ncnc(NCCc4ccccc4)c3c2C1", "note": "(centres unmarked) [KKL-0868]", "% activation": 2}, {"smiles": "c1cnc2c(c1)ccc1cccnc12", "note": "[KKL-0825]", "% activation": 8}, {"smiles": "COc1ccccc1C1(O)CCN(Cc2cnn(-c3ccc(C)cc3)c2)CC1", "note": "[KKL-0553]", "% activation": 7}, {"smiles": "O=C(Oc1c(Cl)cc(Cl)c2cccnc12)c1ccc([N+](=O)[O-])cc1", "note": "[KKL-0754]", "% activation": 96}, {"smiles": "CCCc1ccc2oc(C(=O)NCCc3ccc(O)cc3)c(C)c2c1", "note": "[KKL-1185]", "% activation": 2}, {"smiles": "CSc1ccc(-c2nnc(NC(=O)c3ccc(Cl)s3)o2)cc1", "note": "[KKL-1706]", "% activation": 50}, {"smiles": "COc1ccc(OC)c(NC(=O)Nc2ccc(Cl)c(C(F)(F)F)c2)c1", "note": "[KKL-1544]", "% activation": 0}, {"smiles": "N#Cc1ncn(-c2ccc3nnc(C(F)(F)F)n3n2)n1", "note": "[KKL-1886]", "% activation": 0}, {"smiles": "Cc1nn2c(O)cc(C(C)(C)C)nc2c1-c1ccccc1", "note": "[KKL-0891]", "% activation": 17}, {"smiles": "Oc1c(CN2CCc3ccccc3C2)cc(Cl)c2cccnc12", "note": "[KKL-0391]", "% activation": 42}, {"smiles": "COc1ccc(-c2cncc(-c3cc(N4CCN(CCO)CC4)nc(-c4ccccc4)n3)c2)cc1", "note": "[KKL-1682]", "% activation": 0}, {"smiles": "Oc1ccc(Br)c2cccnc12", "note": "[KKL-0093]", "% activation": 371}, {"smiles": "COc1ccc(N=c2cc(-c3ccc(O)cc3)oc3ccccc23)cc1", "note": "[KKL-0846]", "% activation": 0}, {"smiles": "Cc1ccc2[nH]c3c(c2c1)CCCC3NCCCOc1ccc(F)cc1", "note": "(centres unmarked) [KKL-0771]", "% activation": 84}, {"smiles": "NC1CCc2nc(-c3ccncc3)nc(Nc3ccc(Cl)cc3)c2C1", "note": "(centres unmarked) [KKL-0326]", "% activation": 797}, {"smiles": "CNc1nc(SCC(=O)N(C)Cc2ccc(Cl)s2)nc2ccccc12", "note": "[KKL-1768]", "% activation": 0}, {"smiles": "O=C(O)c1ccc(NC(=S)NC(=O)c2ccc(-c3ccccc3)cc2)cc1", "note": "[KKL-1292]", "% activation": 0}, {"smiles": "CN1CCN(c2ccc(NC(=S)NC(=O)c3ccc(-c4cccc(Cl)c4)o3)cc2)CC1", "note": "[KKL-0357]", "% activation": 18}, {"smiles": "Nc1cccnc1Nc1ccc(C(F)(F)F)cc1", "note": "[KKL-1711]", "% activation": 4}, {"smiles": "O=C(Nc1nnc(-c2ccc(Cl)s2)o1)c1ccc(Cl)s1", "note": "[KKL-1762]", "% activation": 0}, {"smiles": "c1cn(CCCNc2nncc(-c3ccc(C4CCCCC4)cc3)n2)cn1", "note": "[KKL-1171]", "% activation": 8}, {"smiles": "CCCC(=O)NC(=S)Nc1ccc(N2CCN(C(=O)c3cccs3)CC2)c(Cl)c1", "note": "[KKL-0912]", "% activation": 0}, {"smiles": "COc1ccc(O)c(CN2CCCC(N3CCN(c4cccc(C(F)(F)F)c4)CC3)C2)c1", "note": "(stereo not drawn) [KKL-0660]", "% activation": 1}, {"smiles": "CCOC(=O)c1c(NC(=O)COc2ccc(C(C)C)cc2)sc2c1CCC2", "note": "[KKL-1530]", "% activation": 0}, {"smiles": "Cc1nn(-c2ccccc2)c2c1C(c1ccc(O)c(O)c1)N1C(=N2)C(Nc2ccccc2)=Nc2ccccc21", "note": "(stereo not drawn) [KKL-0996]", "% activation": 0}, {"smiles": "CCOC(=O)c1cnc(-n2nc(C)cc2C)nc1Nc1ccc(N(C)C)cc1", "note": "[KKL-0889]", "% activation": 0}, {"smiles": "Cc1cc(C)nc(/N=C(\\N)Nc2cc(Cl)ccc2Oc2ccccc2)n1", "note": "[KKL-0289]", "% activation": 0}, {"smiles": "Clc1ccc(Nc2nc(-c3ccccn3)cs2)nc1", "note": "[KKL-1793]", "% activation": 0}, {"smiles": "CCOC(=O)COc1ccc(S(=O)(=O)Nc2c(C)cccc2CC)cc1", "note": "[KKL-1460]", "% activation": 0}, {"smiles": "NC1CCc2nc(-c3cccnc3)nc(Nc3ccc(Cl)cc3)c2C1", "note": "(centres unmarked) [KKL-0540]", "% activation": 119}, {"smiles": "O=[N+]([O-])c1cccc(NC(S)=Nc2ccc(Cl)c(C(F)(F)F)c2)c1", "note": "[KKL-1319]", "% activation": 0}, {"smiles": "Cc1ccc2cc3c(nc2c1C)OC(=O)N(C1CCCC1)C3", "note": "[KKL-0690]", "% activation": 1}, {"smiles": "O=C(Nc1ccc2c(c1)CN(C(=O)/C=C/c1cccs1)CC2)c1ccncc1", "note": "[KKL-0616]", "% activation": 0}, {"smiles": "Cc1ccc(CN(CCCn2ccnc2)Cc2cccc(Cl)c2Cl)o1", "note": "[KKL-1195]", "% activation": 17}, {"smiles": "COC(=O)[C@@H](NC(=O)c1cc(COc2c(F)cccc2F)on1)c1ccccc1", "note": "[KKL-0496]", "% activation": 8}, {"smiles": "COC(=O)c1cccc(NC(=S)NC[C@H]2C[C@@H]3CCN2C[C@@H]3c2cc(-c3ccc4ccccc4c3)nn2C)c1", "note": "[KKL-1596]", "% activation": 71}, {"smiles": "Cc1ccc(C(=O)NC[C@H]2C[C@@H]3CCN2C[C@@H]3c2cc(-c3ccc4ccccc4c3)nn2C)cc1", "note": "[KKL-0337]", "% activation": 0}, {"smiles": "Cc1ccc2[nH]c(C3CCCNC3)c(-c3ccncc3)c2c1", "note": "(centres unmarked) [KKL-1820]", "% activation": 14}, {"smiles": "COc1ccc(CCN=C(S)N2CCN(C/C=C/c3ccccc3)CC2)cc1OC", "note": "[KKL-1528]", "% activation": 2}, {"smiles": "OC(CN1CCC2(CC1)CC(O)c1cc(F)ccc1O2)c1ccc2c(c1)CCCC2", "note": "(stereo not drawn) [KKL-0925]", "% activation": 0}, {"smiles": "CCCN=C1C(=O)c2ccccc2C(O)=C1N(C(C)=O)c1cccc(F)c1", "note": "[KKL-0978]", "% activation": 0}, {"smiles": "CCn1ccnc1CN(C)Cc1cn(-c2ccc(C)cc2)nc1-c1ccc(F)cc1", "note": "[KKL-0657]", "% activation": 0}]}]}
